CYP2C19 act – human CYP2C19 activators, primary screen, biochemical, luminescence; Cytochrome P450 2C19 (Homo sapiens), P33261; recombinant CYP2C19, luciferin-H EGE luminescence; stronger effect = higher value; 0 = fully inhibited enzyme, 1 = untreated enzyme; activation factor at 5 µM; 96,000 tested, under 10 active;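 active = activation factor of at least 2 at 5 µM in the primary screen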
Target sequence (P33261 whole entry, looked up): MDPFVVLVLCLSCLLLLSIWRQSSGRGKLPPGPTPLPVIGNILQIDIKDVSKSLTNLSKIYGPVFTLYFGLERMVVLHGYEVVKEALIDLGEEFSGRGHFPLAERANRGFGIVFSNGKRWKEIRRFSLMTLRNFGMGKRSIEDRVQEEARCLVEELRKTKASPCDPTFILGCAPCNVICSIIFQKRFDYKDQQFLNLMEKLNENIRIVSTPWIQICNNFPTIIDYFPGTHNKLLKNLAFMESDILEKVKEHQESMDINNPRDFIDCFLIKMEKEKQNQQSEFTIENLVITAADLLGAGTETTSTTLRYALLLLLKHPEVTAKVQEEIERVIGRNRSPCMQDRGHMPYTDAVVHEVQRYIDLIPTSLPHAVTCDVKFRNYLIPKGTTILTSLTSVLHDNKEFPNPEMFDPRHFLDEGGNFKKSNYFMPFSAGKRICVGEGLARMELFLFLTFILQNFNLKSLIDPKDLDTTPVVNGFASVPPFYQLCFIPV
sEH inh – soluble epoxide hydrolase inhibitors, primary screen, biochemical, human sEH; Bifunctional epoxide hydrolase 2 (Homo sapiens), P34913; recombinant human sEH enzymatic activity assay; inhibition, % at 2 µM; 0.34% of 91,000 active; AID 707, 2007; in the data active = inhibition above about 80%
CYP2C9 act – human CYP2C9 activators, primary screen, biochemical, luminescence | Cytochrome P450 2C9 (Homo sapiens), P11712 | recombinant CYP2C9, luciferin-H conversion; stronger effect = higher value; factor 1 = untreated enzyme, 0 = blocked | activation factor at 5 µM | 1.4% of 96,000 active;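 active = activation factor of 2 or more for CYP2C9 at a 5 µM dose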
CYP2C19 inh – blockers of cytochrome P450 2C19 activity – biochemical, luminescence, ADME assay, primary screen; P33261; CYP2C19 Supersomes, luciferin-H EGE luminescence, 30 min; inhibition, % at 5 µM; 21% of 96,000 active; AID 778, 2007;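 active = CYP2C19 inhibition above a set limit at 5 µM in the primary screen, cut at about 50% in these data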
sEH activator – soluble epoxide hydrolase activators, primary screen, biochemical, human sEH | Bifunctional epoxide hydrolase 2 (Homo sapiens), P34913 | purified human sEH enzymatic activity, activator screen | activation, % at 2 µM | 0.04% of 91,000 active; in the data active = activation above about 37%
CYP2C9 inhib – blockers of cytochrome P450 2C9 activity – biochemical, luminescence, ADME assay, primary screen | P11712 | CYP2C9 Supersomes, luciferin-H conversion | inhibition, % at 5 µM | 20% of 96,000 active;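 active = blocking of liver enzyme CYP2C9 beyond about 50% at 5 µM, limit read from the data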
Numbers stand for hits; - = inactive; . = not tested or not shown. Only some compounds are listed: those with a hit (about 27% of all), similar ones and a draw of the others.

SMILES | CYP2C19 act | sEH inh | CYP2C9 act | CYP2C19 inh | sEH activator | CYP2C9 inhib
Cc1ccc(O)c(NC(=S)NC(=O)c2ccc(-c3ccc(Cl)cc3)o2)c1 | . | - | . | . | - | .
COc1cc(NC(=O)c2ccco2)c(OC)cc1NC(=O)c1cc(OC)c(OC)c(OC)c1 | - | - | - | - | - | -
Cc1ccc(CSCc2nnc(SCC(=O)N3CCN(c4ccccc4)CC3)n2C)cc1 | - | - | - | 59.7 | - | 78.4
Cc1cc(C)n(CC(O)Cn2c3ccccc3c3ccccc32)c(=O)n1 (centres undefined) | - | - | - | 84.3 | - | 72.4
COc1cccc(C(C(=O)NCc2ccco2)N(Cc2ccco2)C(=O)Cn2nnc3ccccc32)c1 (centres undefined) | . | - | . | . | - | .
CCOC(=O)c1ccc(NC(=S)NCC(O)c2ccccc2)cc1 (centres undefined) | - | - | - | - | - | -
Cc1ccc(C)c(NC(=O)CSc2n[nH]c(-c3ccncc3)n2)c1 | - | - | - | 66.1 | - | 95.8
CCN1C(=O)c2ccccc2S(=O)c2ccc(C(=O)NC3CC3)cc21 (centres undefined) | - | - | - | - | - | -
COc1ccc(C2OC(=O)CC2C(=O)NC2CCCCCC2)cc1OC (centres undefined) | - | - | - | - | - | -
CC(=O)Nc1cc2c(cc1C(C)=O)OCCO2 | - | - | - | - | - | -
O=C(c1ccccc1F)N1CCN(S(=O)(=O)c2ccc(S(=O)(=O)N3CCCCC3)cc2)CC1 | - | - | - | 80 | - | -
CC1=C(C(=O)OC(C)C)C(c2cccs2)N2C(=O)CCSC2=N1 (centres undefined) | - | - | - | 50.8 | - | -
CC(C)c1ccc(C2C(C#N)=C(N)N3C(=C2C#N)Sc2ccccc23)cc1 (centres undefined) | - | - | - | 66.7 | - | -
CC1(C)CC(=O)C(C=NCCN2CCN(CCc3ccccc3)CC2)=C(O)C1 | . | - | . | . | - | .
C=CCNC(=O)COC(=O)c1cc(S(=O)(=O)N2CCOCC2)ccc1N1CCCCC1 | - | - | - | - | - | -
CCCCOc1ccc(/C(N)=N/O)cc1 | - | . | - | - | . | -
CCN(CC)S(=O)(=O)c1cc(OC)c(Cl)cc1Cl | - | - | 3 | 97.3 | - | -
COc1cccc(/C=N/n2c(-c3cccs3)n[nH]c2=S)c1 | - | - | - | - | - | -
COc1ccccc1N1CCN(C(=O)COc2ccc(Cl)cc2Br)CC1 | - | - | - | 54.5 | - | -
CCCS(=O)(=O)c1c(S(=O)(=O)CCC)c2c(N)cccn2c1C(=O)c1ccc(Br)cc1 | . | - | . | . | - | .
N#CC1=C(N)OC2=C(C(=O)CCC2)C12CCN(C(=O)OCc1ccccc1)CC2 | - | . | - | 99 | . | 66
CC1=C(C(=O)Nc2cccnc2)C(c2ccc3c(c2)OCO3)C2=C(CCCC2=O)N1 (centres undefined) | - | - | - | - | - | -
COc1ccc(OC)c(N(CC(=O)Nc2ccc3c(c2)OCO3)S(=O)(=O)c2ccccc2)c1 | - | - | - | 98 | - | 100
CCCCn1c(=S)[nH]c2c(oc3ccc(Cl)cc32)c1=O | . | - | . | . | - | .
c1ccc2c(c1)oc1c(N3CCN(Cc4ccc5c(c4)OCO5)CC3)ncnc12 | - | - | - | 82 | - | 86
SMILES | CYP2C19 act | sEH inh | CYP2C9 act | CYP2C19 inh | sEH activator | CYP2C9 inhib
Nc1nc2c(s1)C(=O)CC(c1ccccc1)C2 (centres undefined) | - | - | - | - | - | -
CCC(=O)Nc1cccc(C(=O)c2ccccc2)c1 | - | - | - | 77 | - | -
CCn1c(C)nc2cc(-c3nc4n(n3)Cc3ccccc3-4)ccc21 | - | . | - | 84 | . | -
O=C(c1cc(C2CC2)on1)N1CCN(c2ccccc2)CC1 | - | - | - | 91 | - | 52
O=C(c1cccs1)N1CCC(c2nc3c(nnn3Cc3ccccc3)c(=O)[nH]2)CC1 | - | - | - | - | - | 59
CCCc1ccc(OC(=O)c2cccs2)cc1 | - | - | - | - | - | -
Cc1cc(C(=O)CSc2nnnn2-c2ccc(O)cc2)c(C)n1Cc1ccc2c(c1)OCO2 | - | . | - | 99.0 | . | -
CS(=O)(=O)N(CC(=O)N1CCc2ccccc2C1)c1ccc2c(c1)OCO2 | - | - | - | 88 | - | -
CC(OC(=O)c1cccs1)C(=O)NCc1ccc2c(c1)OCO2 (centres undefined) | - | - | - | - | - | 67.4
O=C(COc1ccc(/C=N/NS(=O)(=O)c2ccccc2)cc1)Nc1ccc(F)cc1 | - | - | - | - | - | 65
CCOC(=O)c1sc2nc(C(C)C)c3c(c2c1N)CC(C)(C)OC3 | - | - | - | - | - | 69
CC(C)Oc1cc(NC(=O)CSCC(=O)Nc2cccc(C(F)(F)F)c2)c(Cl)cc1Cl | - | - | - | - | - | -
CCCn1c(CNC(=O)c2cccs2)nc2ccccc21 | - | - | - | - | - | -
O=C(CSc1nc(-c2ccccc2)cc(=O)[nH]1)NCc1ccc2c(c1)OCO2 | - | . | - | - | . | 96
Cc1ccc(C(C)NC(=O)c2cc(C)oc2C)cc1 (centres undefined) | - | - | - | 76.8 | - | -
Cc1ccc(SC(CC(=O)c2ccc(C)cc2)C(=O)O)cc1 (centres undefined) | - | - | - | - | - | 95
Cc1cccc(Cn2cnc3c(nnn3Cc3ccccc3F)c2=O)c1 | - | - | 2.8 | 52 | - | -
COc1ccccc1CNC(=O)Cn1cccc1 | - | - | - | - | - | -
Cc1cccc(S(=O)(=O)Nc2ccc(C)c3c2OC(C)(C)C3)c1 | - | - | 2.1 | 97 | - | -
O=C(c1ccc2nc3ccccc3c(=O)n2c1)N1CCN(Cc2ccc3c(c2)OCO3)CC1 | - | - | - | - | - | 53
O=C(CCCn1c(=S)[nH]c2cc3c(cc2c1=O)OCO3)N1CCN(c2ccccn2)CC1 | - | - | - | - | - | -
CNC(=O)C1CC(=O)N(CCc2ccc(OC)cc2)C(=Nc2ccc(OC)cc2)S1 (centres undefined) | . | - | . | . | - | .
Cc1cccc(-c2nnc(SCC#N)n2-c2ccccc2)c1 | - | - | - | 51 | - | -
O=C(Cn1cc2c(n1)CCCC2)NCCc1ccccc1 | . | - | . | . | - | .
O=C1Nc2ccccc2C(O)(C(=O)NCc2ccco2)N1c1ccc(Cl)c(Cl)c1 (centres undefined) | - | - | - | - | - | -
SMILES | CYP2C19 act | sEH inh | CYP2C9 act | CYP2C19 inh | sEH activator | CYP2C9 inhib
COc1ccccc1NC(=O)N(C1CCCC1)C1CCN(C(C)=O)CC1 | - | - | - | - | - | -
Cc1c(CN2CCCCC2)c(O)n(CCCO)c(=O)c1C#N | - | - | - | - | - | -
COc1cccc(N2CCN(c3ncnc4c3[nH]c3ccc(F)cc34)CC2C)c1 (centres undefined) | - | - | - | 59 | - | 60
Cc1ccc(-n2[nH]c(C)c(/C=N/n3c(C)nc4ccccc4c3=O)c2=O)cc1 | - | - | - | - | - | 55
CN1CCC(N2CCCC(C(=O)O)C2)CC1 (centres undefined) | - | - | - | - | - | -
COCC(C)n1c(SCc2nc(N)nc(Nc3ccccc3C)n2)nc2ccccc2c1=O (centres undefined) | - | - | - | 74.1 | - | 95.1
Cc1cc(=O)n2[nH]c(-c3ccc(F)cc3)cc2n1 | - | . | - | - | . | -
Cc1cc(C)nc(NC(=O)c2cnc3sccn3c2=O)n1 | - | - | - | - | - | -

Screening data deposited in PubChem BioAssay by several laboratories.
